CRFBP-R2 agonist: agonists of human CRF-binding protein/CRF-R2 receptor complex; HEK293 CRF-R2/CRF-BP, calcium dye fluorescence (FLIPR); percent of saturating CRF peptide response; activation, % at 13.2 µM; 350,000 tested, 0.46% active; AID 588473;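 active = activation of at least 50%, plus an integration ratio under a set limit after plate pattern correction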;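 note: plate controls were neutral control wells without compound for no effect and CRF at EC100 for full effect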
MPTP inh: inhibitors of mitochondrial permeability transition pore; isolated mouse mitochondria, Ca2+ swelling absorbance, 30 min; inhibition, % at 10 µM; 360,000 tested, 1.4% active;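 active = inhibition of 50% or more, scaled per plate between neutral and stimulator controls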;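 note: 0% = DMSO wells given calcium and 100% = 1 mM EGTA wells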
CRFBP-R2 block: antagonists of CRF-binding protein/CRF-R2 receptor complex | 350,000 tested, 0.59% active | inhibition, % at 11.8 µM | AID 588475 | HEK293 CRF-R2/CRF-BP, CRF-induced calcium fluorescence;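 active = inhibition of the ligand-induced calcium signal above about 50% at the single tested concentration, limit read from the data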
TMEM16A act: activators or potentiators of mouse TMEM16A chloride channel | Q8BHY3 | HEK293 TMEM16A/YFP-H148Q/I152L, iodide quench fluorescence; hits give low values | B-score at 10 µM | 340,000 tested, 0.3% active | AID 623877;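 active = fluorescence-ratio B-score plate-corrected deviation score at least 3 library SD below zero, with starting fluorescence score within 5 deviations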;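 note: channel opened by trigger with iodide after compound preincubation; score built on the fluorescence ratio of max minus min over baseline; more negative score means more quench and so TMEM16A activation or potentiation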
Target sequence (Q8BHY3 whole entry, looked up): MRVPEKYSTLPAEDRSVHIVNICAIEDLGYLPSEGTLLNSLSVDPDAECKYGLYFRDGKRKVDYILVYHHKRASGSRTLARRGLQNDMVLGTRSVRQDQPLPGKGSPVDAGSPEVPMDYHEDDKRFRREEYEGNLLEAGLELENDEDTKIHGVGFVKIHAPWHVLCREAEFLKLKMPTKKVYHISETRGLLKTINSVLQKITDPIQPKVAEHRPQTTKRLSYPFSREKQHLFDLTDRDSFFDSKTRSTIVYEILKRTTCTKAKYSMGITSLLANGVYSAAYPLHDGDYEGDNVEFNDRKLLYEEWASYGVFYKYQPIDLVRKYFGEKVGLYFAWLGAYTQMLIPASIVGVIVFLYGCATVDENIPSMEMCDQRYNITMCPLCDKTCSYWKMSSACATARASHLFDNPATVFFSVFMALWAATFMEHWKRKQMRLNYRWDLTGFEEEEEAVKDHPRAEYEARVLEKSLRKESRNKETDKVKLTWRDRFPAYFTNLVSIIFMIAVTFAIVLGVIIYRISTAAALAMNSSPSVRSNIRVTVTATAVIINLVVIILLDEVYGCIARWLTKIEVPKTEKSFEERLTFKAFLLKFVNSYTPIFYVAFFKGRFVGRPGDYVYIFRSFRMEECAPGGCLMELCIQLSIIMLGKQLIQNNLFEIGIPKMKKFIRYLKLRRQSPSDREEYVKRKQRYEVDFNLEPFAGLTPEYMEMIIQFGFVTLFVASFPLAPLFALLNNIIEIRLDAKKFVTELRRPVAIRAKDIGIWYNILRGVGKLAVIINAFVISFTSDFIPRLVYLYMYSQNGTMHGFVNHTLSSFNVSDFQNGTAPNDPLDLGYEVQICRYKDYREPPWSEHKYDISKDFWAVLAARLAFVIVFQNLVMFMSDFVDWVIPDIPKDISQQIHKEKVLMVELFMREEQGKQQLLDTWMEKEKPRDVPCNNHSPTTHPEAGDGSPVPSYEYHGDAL
NR3A LBD binder: modulators (binders) of human NR3A ligand-binding domain | NR3A LBD differential scanning fluorimetry, Tm shift; 0% = protein alone, 100% = glycine-bound protein | Tm shift relative to glycine control, % at 25 µM | 340,000 tested, 2.5% active;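 active = melting temperature shift of at least 10% of the positive control shift, at one fixed dose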
TMEM16A inh: inhibitors of mouse TMEM16A calcium-activated chloride channel; Q8BHY3; HEK293 TMEM16A/YFP iodide influx fluorescence, ionomycin; normalized B-score (activity score, 25-100; higher = stronger inhibition) at 10 µM; 310,000 tested, 1.2% active; AID 588511;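 active = ratio plate-corrected score three or more library SD toward inhibition, starting fluorescence score within five deviations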;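 note: score derived from kinetic fluorescence span divided by baseline fluorescence per well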
TMEM16A reconf: reconfirmed blocker of mouse TMEM16A calcium-activated chloride channel; AID 652189; HEK293 TMEM16A/YFP-H148Q, iodide quench fluorescence; ionomycin added to raise cell calcium; inhibition, % at 10 µM; shares compounds with TMEM16A inh; 2,300 tested, 39% active;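 active = mean duplicate percent inhibition, scaled so buffer wells are 0 and the reference blocker 100, over three buffer SD above buffer mean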
TMEM16A Ca cntr: calcium mobilization counter-screen hit for TMEM16A inhibitor series. AID 652231. calcium response (% of ionomycin), % at 10 µM. TMEM16A/YFP HEK293, Fluo4 calcium mobilization. shares compounds with TMEM16A inh. 2,300 tested, 2% active;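 active = duplicate-averaged calcium signal over 20% of the ionomycin maximum, relative to buffer baseline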;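 note: each well's signal is peak minus trough fluorescence divided by its pre-addition baseline; 0% = buffer wells and 100% = ionomycin wells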
YFP-HEK293 quench: parental YFP-HEK293 iodide quench counter-screen activity; ionomycin; shares compounds with TMEM16A inh; 2,300 tested, under 10 active; YFP ratio F(max-min)/F0 at 10 µM;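 active = yellow fluorescent protein signal ratio exceeding the buffer control mean by over 5 SD of those controls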;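 note: ratio is mean of duplicate wells from kinetic YFP trace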
ClC-1 inh: rat ClC-1 inhibition, TMEM16A specificity screen | ratio percent, % at 10 µM | shares compounds with TMEM16A inh | AID 652236 | CHO ClC-1-YFP, iodide influx fluorescence quench; iodide control reads 0, buffer control 100 | 2,300 tested, under 10 active;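 active = duplicate-mean ratio percent above the mean of iodide-only control wells, which defines zero, plus 5 of their SD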;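 note: higher percent means stronger block of ClC-1 iodide influx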
* = called active by the depositor; i = inactive; . = not tested or not shown. Hits are enriched below; roughly 5.1% of the tested compounds scored in any of these assays.

SMILES	CRFBP-R2 agonist	MPTP inh	CRFBP-R2 block	TMEM16A act	NR3A LBD binder	TMEM16A inh	TMEM16A reconf	TMEM16A Ca cntr	YFP-HEK293 quench	ClC-1 inh
Cc1ccc(S(=O)(=O)N2[C@@H](c3ccc(F)cc3)C(C(=O)O)=CC[C@H]2c2ccc(Cl)cc2)cc1	1	-2	13	i	-15	25*	i	i	-0.95	-14
Cc1csc(C(C#N)C(=O)c2cc3ccccc3o2)n1 (configuration not stated)	2	12	14	i	-2	25*	30%*	i	-1.1	-26
COC(=O)c1ccc(CSc2nc(C(F)(F)F)c3c(c2C#N)CCC3)o1	0	0	4	i	0	100*	i	i	-1.1	-12
CN(C)S(=O)(=O)c1cccc(N=C2SCCN2Cc2ccccc2)c1	-1	16	13	i	-3	100*	36%*	i	-0.87	-8
OC(COCc1ccc2c(c1)OCO2)CN1CCN(Cc2ccccc2)CC1 (configuration not stated)	0	-1	24	i	0	i	.	.	.	.
COC(=O)Nc1ccc(S(=O)(=O)N2CCC(C(=O)N3CCC(C)CC3)CC2)cc1	-1	-1	2	i	0	i	.	.	.	.
CCC(=O)NC(NC(=S)Nc1cccc2cccnc12)C(Cl)(Cl)Cl (configuration not stated)	0	3	-9	i	-16	i	.	.	.	.
CN(CC(=O)Nc1cccc(S(=O)(=O)N2CCCC2)c1)CC(=O)Nc1ccc(Cl)c(C(F)(F)F)c1	3	2	-9	i	8	25*	i	i	-1.2	-2
Cc1n[nH]c(C)c1CCc1nc2c3ccccc3nc(SCC(N)=O)n2n1	-3	-1	4	i	-3	.	.	.	.	.
CCCCn1c(NC(=O)c2ccco2)c(S(=O)(=O)c2ccc(C)cc2)c2nc3ccccc3nc21	15	22	2	i	-1	.	.	.	.	.
Cc1cc(=O)oc2cc(OCC(O)CN3CCN(c4ccccc4)CC3)ccc12 (configuration not stated)	0	-1	10	i	-2	i	.	.	.	.
O=C(CNC(=O)c1ccc(Br)o1)NNC(=O)c1ccccc1O	-1	-2	6	i	-1	i	.	.	.	.
COC(=O)c1ccc(NC(=S)NC(=O)C2CCC2)cc1	-1	1	-12	i	-1	i	.	.	.	.
CCOC(=O)C(=O)Nc1ccc(F)cc1	6	0	42	i	-1	i	.	.	.	.
CCOC(=O)c1c(C)[nH]c(C)c1C(=O)COC(=O)COc1ccc(Cl)c(C)c1	-1	-1	8	i	-5	.	.	.	.	.
CC(=O)Nc1ccc(NC(=O)CSc2ncc(C(=O)Nc3ccc(F)cc3)c(=O)n2C)cc1	0	-1	11	i	2	i	.	.	.	.
COc1ccc(NC(=O)CC2C(=O)N(c3ccc(Cl)cc3)C(=S)N2CCc2ccccn2)cc1 (configuration not stated)	0	2	-14	i	0	i	.	.	.	.
O=C(NCc1ccccc1C(F)(F)F)c1cccc2c1C(=O)c1ccc(N3CCC(N4CCCCC4)CC3)cc1S2(=O)=O	35	-2	-19	.	.	.	.	.	.	.
CCOc1ccc(-c2nc(CSCC(=O)N3CCN(c4cccc(OC)c4)CC3)c(C)o2)cc1	-5	2	21	i	-3	100*	26%*	i	-0.91	-14
O=C(CNc1cccc(S(=O)(=O)N2CCCC2)c1)Nc1ccc(F)c(F)c1	3	1	11	i	-3	i	.	.	.	.
N#CC1(Cc2ccccc2)c2ccccc2C=CN1C(=O)c1ccccc1 (configuration not stated)	3	-2	-4	i	2	100*	i	i	-1.2	-12
CC1CC(C)CN(S(=O)(=O)N2CCCC(C(=O)NCCc3ccccc3)C2)C1 (configuration not stated)	-1	-1	-3	i	2	i	.	.	.	.
Cc1ccc(NC(=O)C(OC(=O)c2cc(C)oc2C)c2ccccc2)cc1 (configuration not stated)	-1	3	-11	i	2	i	.	.	.	.
Cc1nc(N)sc1-c1csc(Nc2ccc(Cl)cn2)n1	1	0	-7	i	6	25*	26%*	i	-0.95	-2
CC(C)(C)C(=O)NC(=S)Nc1ccccc1N1CCCC1	1	0	-9	i	-4	i	.	.	.	.
SMILES	CRFBP-R2 agonist	MPTP inh	CRFBP-R2 block	TMEM16A act	NR3A LBD binder	TMEM16A inh	TMEM16A reconf	TMEM16A Ca cntr	YFP-HEK293 quench	ClC-1 inh
CCCCSc1nc(C)cc(C)c1S(=O)(=O)c1ccccc1C	3	5	2	i	0	100*	22%*	i	-1	-8
Fc1cccc(Cl)c1CSc1nnnn1-c1ccc2c(c1)OCO2	5	0	41	i	-3	25*	i	i	-0.94	-7
Cc1cccc(C)c1OCc1cc(C(=O)N(Cc2c(C)nn(C)c2C)C2CC2)no1	-1	4	15	i	-4	25*	22%*	i	-1.2	-14
COc1ccc(C(=O)C2CN(c3ccccc3)CC2c2ccc(Cl)cc2)cc1 (configuration not stated)	0	3	0	i	-5	25*	i	i	-1.1	-6
CC(C)(C)c1csc(NC(=O)Cc2ccc(S(=O)(=O)N3CCOCC3)s2)n1	2	1	-6	i	-3	100*	24%*	i	-1.2	-5
COc1ccc(CCNC(=O)COc2ccc(S(=O)(=O)NC(C)C)cc2Cl)cc1OC	12	22	18	i	-4	i	.	.	.	.
Nc1c(C(=O)Nc2nccs2)sc2nc(-c3cccs3)cc(C(F)(F)F)c12	68*	-2	-43	i	1	i	i	i	-0.64	39
Cc1cc(F)ccc1NC(=O)c1ccc(NS(=O)(=O)c2cc(C(C)(C)C)ccc2C)cc1	1	5	-18	i	9	i	.	.	.	.
Clc1ccc(-c2ccnc(Oc3ccc4ccccc4c3)n2)cc1	5	-3	-7	i	-5	i	.	.	.	.

Screening results (PubChem BioAssay)
